# SARS PLP yeast: SARS-CoV PLP inhibition in yeast. S. cerevisiae expressing SARS-CoV PLpro, growth rescue. Potency, µM (highest dose often 32.9 µM), for inactives: at the highest dose activity, positive = growth rescue, actives largely listed as activators. hit rate 0.19% among 330,000. AID 485353; calls by dose curve; also: potency is read from the fitted curve at half-maximal effect; 0% is about no effect; nearly all actives have a fitted effect of over 55% in size
# MARV entry inh: Marburg virus entry inhibition | Marburg virus pseudotyped entry inhibition, cell reporter | Potency, µM (doses to about 37.8 µM), for inactives: top-dose activity change, negative = inhibition, usual class: inhibitors | hit rate 1.8% among 300,000; calls by dose curve; tested in HEK293 cells; also: potency is read from the fitted curve at half-maximal effect; % is scaled to controls: 0 for no effect and ±100 for the full control effect
# Lassa entry inh: blocks Lassa virus binding to or entry into cells. hit rate 1.2% among 300,000. Lassa virus pseudotype entry inhibition, cell reporter. Potency, µM (doses to about 37.9 µM), for the others: at the highest dose activity change, negative = inhibition, usual class: inhibitors; calls by dose curve; tested in HEK293 cells; also: potency is read from the fitted curve at half-maximal effect; % is scaled to controls: 0 for no effect and ±100 for the full control effect; nearly all actives have a fitted effect of over 50% in size
# FMDV inh: blocks foot and mouth disease virus | FMDV antiviral cell-based qHTS | AID 1159524 | Potency, µM (titrated, usually from 57.9 µM), for inactives: at the top dose activity change, negative = inhibition, most hits filed as inhibitors | hit rate 1.2% among 410,000; calls by dose curve; tested in HEK293T cells; also: read-out not given here; potency is read from the fitted curve at half-maximal effect; % is scaled to controls: 0 for no effect and ±100 for the full control effect; nearly all actives have a fitted effect of over 45% in size
# HCV inh: HCV inhibition; Huh7.5.1 HCVcc-Cre infection, luciferase reporter, 44 h; Potency, µM (top dose mostly 41.8 µM), inactives show top-dose activity change, negative = inhibition, most hits filed as inhibitors; hit rate 3.4% among 340,000; AID 651820; active = well fitted inhibition curve with a large enough effect; inconclusive = small, poorly fitted or top-dose-only effect, or another doubt; inactive = no such curve, though single readings can be large or run the other way; also: potency is read from the fitted curve at half-maximal effect; % is scaled to controls: 0 for no effect and ±100 for the full control effect
#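 A cell-based infection assay in which seeded cells (1,000 per well) receive test compound after 4 h, are inoculated with HCVcc-Cre at approximately 0.5 moi, and are incubated 44 h before luminescence detection.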
# HCMV antiviral: human cytomegalovirus inhibition | HFF cells, HCMV-luciferase reporter, 72 h; stronger effect = lower value | activity change, negative = inhibition, % at 57.5 µM | hit rate 4.5% among 410,000 | AID 1259415; in the data active = activity change below about -60%; inconclusive = no clear call, values can overlap the other calls; inactive = above about -39%; also: % is scaled to controls: 0 for no effect and ±100 for the full control effect
#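 Steps: HFFs plated, 16 h 37C; compounds added; HCMV-luciferase added to MOI 1 PFU/cell; 72 h 37C; OneGlo reagent, 5 min room temperature; luminescence read, normalized to controls.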
# An asterisk follows results filed as active; ? = inconclusive; . = no result given; ! = a repeat was not active; [ ] = another dose, or the depositor's remark. Rows were chosen to be rich in hits. Some 8% of all compounds tested hit in one or more screens of this group.
SMILES,SARS PLP yeast,MARV entry inh,Lassa entry inh,FMDV inh,HCV inh,HCMV antiviral
CN1CCN(c2nc(-c3ccccc3)nc(-c3ccc(F)cc3)c2C#N)CC1,0%,11µM*,-13%[46.1 µM],-12%,?,-34
COc1ccc(CN2C[C@@H](CO)O[C@@H](n3cnc4c(NCc5ccco5)ncnc43)C2)cc1,.,.,.,-8%,.,8
O=C(CSc1cn(CCNC(=O)c2ccc3ccccc3c2)c2ccccc12)NCc1ccco1,-1%,.,.,?,?,-68*
Cc1sc2ccccc2c1CC1=NCCN1,1%,?,13%,?,3.2µM*,-31
C=CCn1cccc(C(=O)Nc2ccc(N(C)C)cc2)c1=O,-3%,.,.,41%,-11%,.
CCc1ccccc1NC(=O)Nc1ccc2c(c1)N(CC)C(=O)c1ccccc1S2,.,-19%[46.1 µM],3%[46.1 µM],-10%,.,-84*
CC(=NNC(=S)N1CC2CCC(CC2)C1)c1cccc(C)n1,.,?,?,-8%,?,-83*
CC(C)CCn1c(=O)c2sccc2n2c(CCCC(=O)N3CCC(N4CCCCC4)CC3)nnc12,1%,.,.,-19%,13µM*,?
CCC(C)Sc1cc(C(F)(F)F)c(C(=O)Nc2ccc(Cl)cc2)cn1 (centres undefined),-2%,?,?,?,22µM*,-33
O=C(Nc1ccc(S(=O)(=O)N2CCCCC2)cc1)C1CCCCC1,0%,3%[46.1 µM],?,-17%,-15%,-2
O=Cc1c2c(cc3ccc(Cl)cc13)CCC2,.,.,.,.,.,3
CC1Sc2n(c3ccccc3[n+]2C)N=C1c1ccccc1 (centres undefined),-16%,?,?,?,-17%,-97*
CCOC(=O)C1=CN(CCc2cn(Cc3ccccc3)nn2)C(=O)NC1c1ccccc1 (centres undefined),.,-8%[14.2 µM],.,.,.,.
NS(=O)(=O)c1ccc(CCNC(=O)c2ccc3c(c2)N(Cc2ccccc2)CCS3)cc1,3%,0%[46.1 µM],8%[46.1 µM],3%,-12%,-64*
CC1CCCC(C)N1C(=O)COC(=O)c1ccc(F)c(S(=O)(=O)N2CCOCC2)c1 (centres undefined),-1%,21%,-6%,-14%,2%,-19
CCNc1nc(NC(C)(C)C)nc(N2CCCC2)n1,-10%,3.2µM*,?,-26%,?,-27
CCc1nn2c(-c3ccco3)ccnc2c1-c1ccc(F)cc1,.,-26%[46.1 µM],?,57%,.,14
COCCNC(=O)C1(C)CCN(C(=O)c2sc(-c3ccccc3)nc2C)C1 (centres undefined),.,.,.,?,.,31
COC(=O)c1c(OCc2ccccn2)cc(=O)n2c1CCN(C(=O)c1n[nH]c3c1CCCC3)CC2,.,.,.,-11%,.,.
CCc1cccc2c(C(=O)CSc3nncn3-c3ccccc3OC)c[nH]c12,13µM*,4%,5%,0%,-18%,21
Cc1onc(-c2ccccc2Cl)c1C(=O)NCc1ccccc1F,6%,.,.,-8%,6%,11
O=C(NCc1ccc(Cl)cc1)C1CCN(c2ncnc3c2nc2n3CCCCC2)CC1,.,.,16%[46.1 µM],-11%,.,27
CCC(=NCCc1ccccc1)c1c(O)[nH]c(=O)[nH]c1=O,0%,0%,0%,-16%,0.32µM*,28
Cc1ccc(C(=O)NC2CCN(CC(=O)Nc3cccc([N+](=O)[O-])c3)CC2)cc1,-1%,0.79µM*,-10%,-8%,?,11
Cc1ccc(NS(=O)(=O)c2cc(C(=O)Nc3cccc([N+](=O)[O-])c3)ccc2C)cc1,?,?,18µM*,36%,?,-39
SMILES,SARS PLP yeast,MARV entry inh,Lassa entry inh,FMDV inh,HCV inh,HCMV antiviral
CC(NC(=O)CSc1ncccn1)c1ccc(Cl)cc1Cl (centres undefined),0%,-2%[46.1 µM],9%[46.1 µM],-2%,-9%,13
O=[N+]([O-])c1cccc(CSc2ncnc3ccccc23)c1,-10%,2%,6%,-13%,-27%,-81*
N#C/C(=N\Nc1ccc(Cl)cc1)C(=O)c1ccccc1,-29%,11µM*,?,?,22µM*,-99*
CC(=O)N1CCc2cc(S(=O)(=O)NCC(=O)NCc3ccc(Cl)cc3)ccc21,-5%,.,.,8%,4%,0
CN(Cc1ccccc1Cl)C(=O)c1cc2ccccc2o1,1%,8%[46.1 µM],?,37%,10%,23
COc1ccc(/C=C/c2nc(C)c(-c3ccccc3)c(=O)[nH]2)cc1OC,6%,.,.,-25%,0%,-65*
COc1cc(Cn2c(=O)oc3ccc(C)cc32)ccc1OC(C)C,20%,18%,3%,?,1.1µM*,12
Cc1cnc(NC(=O)Nc2ccc(Cl)cc2)s1,-5%,.,.,31%,?,-104*
CCCS(=O)(=O)N1CC(=O)N(c2ccccc2C)C(C)(C(=O)NC2CCCCC2)C1 (centres undefined),.,.,-5%[46.1 µM],10%,.,0
c1ccc(CCNc2ncnc3nc[nH]c23)cc1,-11%,?,-11%,-19%,?,?
CSc1ccc(CCNc2ncnc3onc(C)c23)cc1,.,.,?,-2%,.,-65*
c1ccc(-c2cnc(-c3ccccn3)nn2)cc1,.,.,.,27%,0.5µM*,35
COc1ccc([C@@H]2[C@@H]3C(=O)N(C(C)(C)C)C(=O)[C@@H]3[C@]3(C)C(=O)N(c4cccc(Cl)c4)C(=O)N23)cc1,2%,.,.,2%,5%,-71*
COc1cccc(CN(C)C(=O)CNC(=O)c2ccc(-c3ccccc3)cc2)c1OC,0%,?,?,?,3.2µM*,-71*
CCN1C(=O)c2ccccc2Sc2ccc(C(=O)NC(C)C)cc21,2%,.,.,-8%,7%,-101*
CCCc1nnc(SCC(=O)N2CCOCC2)n1CC1CCCO1 (centres undefined),-4%,1%[46.1 µM],?,-5%,21%,-68*
COc1cc(OC)cc(C(=O)NC(=S)NNC(=O)[C@H]2C[C@@H]2c2ccccc2)c1,-2%,-16%[46.1 µM],3.2µM*,-15%,-16%,22
Cc1ccc(NC(=O)CSc2nc3ccccc3c(=O)n2CCCC(=O)NCCCN2CCOCC2)cc1C,-1%,?,?,-19%,-15%,?
CCN(CC)S(=O)(=O)c1csc(C(=O)NCc2ccccc2)c1,-3%,24%,?,?,?,-71*
Cc1cc2c(n1-c1ccc(C(=O)NCC(C)c3ccccc3)cc1)CCCC2 (centres undefined),.,.,-26%[46.1 µM],18%,.,-61*

# Bioassay records deposited in PubChem by National Center for Advancing Translational Sciences (NCATS).
